From PubChem BioAssay AID1159580 (chemical genetic matrix, 2015)
About 2,000 (36%) of roughly 5,500 compounds were called active. Roughly 18% stayed inconclusive and do not appear here. No stated cut-off is given here; in the data, active means normalized growth mostly below about 0.91 (no sharp cut-off); inconclusive means no clear call, values can overlap the other calls; inactive means mostly above about 0.92. This is one part of the list.

Assay: chemical genetic growth profiling, strain panel (AID 1159580);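 further: tested at 20 µM; growth read once vehicle control cultures reached saturation at 30 °C; 1 = growth at the plate median or of vehicle wells; lower values mean less growth of the strain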
Conditions: growth OD

Measured: normalized growth

CCOC(=O)N=Nc1c(O)[nH]c2ccc(F)cc12
inactive: S. cerevisiae deletion strains, locus YAL013W, strain DEP1, hits give low values 1.01 | S. cerevisiae deletion strains, locus YBR229C, strain ROT2, hits give low values 1.01 | S. cerevisiae deletion strains, locus YDL101C, strain DUN1, hits give low values 1.01 | S. cerevisiae deletion strains, locus YDR150W, strain NUM1, hits give low values 1 | S. cerevisiae deletion strains, locus YEL061C, strain CIN8, hits give low values 1.02 | S. cerevisiae deletion strains, locus YGR078C, strain PAC10, hits give low values 1 | S. cerevisiae deletion strains, locus YGR229C, strain SMI1, hits give low values 1 | S. cerevisiae deletion strains, locus YHR030C, strain SLT2, hits give low values 1.06 | S. cerevisiae deletion strains, locus YHR087W, strain rtc3, hits give low values 1.03 | S. cerevisiae deletion strains, locus YJR043C, strain POL32, hits give low values 1 | S. cerevisiae deletion strains, locus YJR075W, strain HOC1, hits give low values 1.02 | S. cerevisiae deletion strains, locus YKL190W, strain CNB1, hits give low values 1.01 | S. cerevisiae deletion strains, locus YLR039C, strain RIC1, hits give low values 1.02 | S. cerevisiae deletion strains, locus YLR058C, strain SHM2 (second series), hits give low values 0.997 | S. cerevisiae deletion strains, locus YLR085C, strain ARP6, hits give low values 1.01 | S. cerevisiae deletion strains, locus YLR262C, strain YPT6, hits give low values 1.01 | S. cerevisiae deletion strains, locus YML094W, strain GIM5, hits give low values 1.05 | S. cerevisiae deletion strains, locus YMR219W, strain ESC1, hits give low values 0.999 | S. cerevisiae deletion strains, locus YMR263W, strain SAP30, hits give low values 0.976 | S. cerevisiae deletion strains, locus YMR307W, strain GAS1, hits give low values 0.933 | S. cerevisiae deletion strains, locus YNL128W, strain TEP1, hits give low values 1.02 | S. cerevisiae deletion strains, locus YNL153C, strain GIM3, hits give low values 1 | S. cerevisiae deletion strains, locus YNL298W, strain CLA4 (second series), hits give low values 0.998 | S. cerevisiae deletion strains, locus YNL322C, strain KRE1, hits give low values 1.02 | S. cerevisiae deletion strains, locus YNR030W, strain Alg12, hits give low values 1.01 | S. cerevisiae deletion strains, locus YOL006C, strain TOP1, hits give low values 1.03 | S. cerevisiae deletion strains, locus YPL055C, strain LGE1, hits give low values 1.04 | S. cerevisiae deletion strains, locus YPL241C, strain CIN2, hits give low values 0.889 | S. cerevisiae deletion strains, locus YPR135W, strain CTF4, hits give low values 1.08 | S. cerevisiae strains, strain wild type, hits give low values 1
